Assay results: PubChem BioAssay (EPA / NIEHS)
Values joined by “and” are separate entries in the source; they are usually repeats but may differ in a detail not shown here. Equal entries are not always repeated. Results filed as inconclusive are left out. Some structures have more than one record in an assay (separate samples or runs), and their calls can disagree. Active and inactive are the calls of the source. The calls were made as follows: active = hit-call score of the fitted dose curve at least 0.9, where 1 is the maximum; inconclusive = response in the unintended direction; inactive = score below 0.9.

Assays:
[1] = TOX21_p53_BLA_p2_viability: Viability Assessment in the Tox21 HCT-116 p53 Agonism Beta-lactamase Assay, Phase 2 (AID 2283591);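 also: compound exposure lasted 16 h at 37 °C; actives lower the ATP signal meaning cytotoxicity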
How it was run: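 HCT-116 p53-bla cells (4000/well) rested 5 h at 37C, then received compounds in DMSO (217-fold dilution) for 16 h at 37C, 5% CO2. After the CCF4 read, CellTiter-Glo was added; ATP luminescence was read after 30 min at room temperature.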

[2] = target: Cellular tumor antigen p53 (Homo sapiens) (UniProt P04637); assay: TOX21_p53_BLA_p2_ratio: Tox21 HCT-116 p53 Agonism Beta-lactamase Assay, Ratio, Phase 2 (AID 2283592)
How it was run: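 HCT-116 cells with p53-responsive beta-lactamase reporter, 4000 cells/well, preincubated 5 h, then compound in DMSO (217-fold dilution) for 16 h at 37C. CCF4-AM substrate 2 h at room temperature; 460/530 nm emission ratio fitted upward versus DMSO.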

[3] = TOX21_p53_BLA_p3_viability: Viability Assessment in the Tox21 HCT-116 p53 Agonism Beta-lactamase Assay, Phase 3 (AID 2283593);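 also: cells exposed to compound for 16 h before reading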
How it was run: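 HCT-116 cells (4000/well) rested 5 h at 37C, then got DMSO compounds by pin tool (217-fold dilution) for 16 h at 37C, 5% CO2. After the bla read, CellTiter-Glo was added and luminescence read at 30 min, room temperature.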

[4] = target: Cellular tumor antigen p53 (Homo sapiens) (UniProt P04637); assay: TOX21_p53_BLA_p3_ratio: Tox21 HCT-116 p53 Agonism Beta-lactamase Assay, Ratio, Phase 3 (AID 2283596)
How it was run: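 HCT116 p53-bla cells (4000/well) given compound in DMSO (217-fold dilution) after 5 h, incubated 16 h at 37C. CCF4-AM substrate 2 h at room temperature; 460/530 nm emission ratio, gain fitted against DMSO.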

[5] = target: Cellular tumor antigen p53 (Homo sapiens) (UniProt P04637); assay: TOX21_p53_BLA_p5_ratio: Tox21 HCT-116 p53 Agonism Beta-lactamase Assay, Ratio, Phase 5 (AID 2283599)
How it was run: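 HCT-116 cells carrying a p53-inducible beta-lactamase reporter were seeded at 4000 cells/well and dosed after 5 h with compound in DMSO (217-fold dilution). After 16 h at 37C, CCF4-AM substrate was added for 2 h, and the 460/530 nm emission ratio was scored as gain-of-signal versus DMSO.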

[6] = TOX21_p53_BLA_p5_viability: Viability Assessment in the Tox21 HCT-116 p53 Agonism Beta-lactamase Assay, Phase 5 (AID 2283600)
How it was run: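 HCT-116 p53 beta-lactamase reporter cells, 4000/well, were exposed to compound (pin transfer, 217-fold dilution) for 16 hours at 37C. Cellular ATP was read by CellTiter-Glo luminescence after 30 min at room temperature.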

[7] = TOX21_p53_BLA_p4_viability: Viability Assessment in the Tox21 HCT-116 p53 Agonism Beta-lactamase Assay, Phase 4 (AID 2283597);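 also: hits lower the luminescence signal meaning cytotoxicity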
How it was run: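 HCT-116 p53-bla cells, 4000/well, dosed after 5 h attachment and incubated 16 h at 37 °C, 5% CO2. Viability from CellTiter-Glo ATP luminescence after 30 min at room temperature, taken after the beta-lactamase read; loss of signal indicates cytotoxicity.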

Cellular tumor antigen p53 (Homo sapiens), sequence (P04637 whole entry, looked up): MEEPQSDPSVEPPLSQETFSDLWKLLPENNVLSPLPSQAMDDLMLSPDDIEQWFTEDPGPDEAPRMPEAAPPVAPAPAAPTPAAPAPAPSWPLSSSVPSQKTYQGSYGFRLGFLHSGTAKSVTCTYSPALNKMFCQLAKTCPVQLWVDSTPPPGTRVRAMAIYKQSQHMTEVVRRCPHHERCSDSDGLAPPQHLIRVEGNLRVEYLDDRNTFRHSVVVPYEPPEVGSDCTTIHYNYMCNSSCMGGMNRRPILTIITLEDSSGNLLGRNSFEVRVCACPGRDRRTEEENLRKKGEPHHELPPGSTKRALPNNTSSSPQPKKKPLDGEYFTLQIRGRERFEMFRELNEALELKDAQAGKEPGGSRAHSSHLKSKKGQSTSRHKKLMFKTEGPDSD

CCCC(C)=O
outcome [1]: inactive
outcome [2]: inactive
outcome [3]: inactive
outcome [4]: inactive
outcome [5]: inactive
outcome [6]: inactive

NCCNc1cccc2ccccc12
outcome [1]: inactive
outcome [2]: inactive
outcome [3]: inactive
outcome [7]: inactive
outcome [5]: inactive
outcome [6]: inactive

CN(C)C(=S)SC(=S)N(C)C
outcome [1]: inactive
outcome [2]: inactive
outcome [3]: inactive
outcome [4]: inactive
outcome [7]: inactive
outcome [5]: inactive

CSCCC=O
outcome [1]: inactive
outcome [2]: inactive
outcome [3]: inactive
outcome [4]: inactive
outcome [5]: inactive
outcome [6]: inactive

CCCCCCCCc1ccc(S(=O)(=O)O)cc1
outcome [1]: inactive
outcome [2]: inactive
outcome [3]: inactive
AC50 [7]: 33.7 µM (active)
outcome [5]: inactive
outcome [6]: inactive

O=C(CC(=O)c1ccccc1)c1ccccc1
outcome [1]: inactive
outcome [2]: inactive
outcome [3]: inactive
outcome [7]: inactive
outcome [5]: inactive
outcome [6]: inactive

OCCc1ccccc1
outcome [1]: inactive
outcome [2]: inactive
outcome [3]: inactive
outcome [4]: inactive
outcome [5]: inactive

COC(=O)c1cccnc1
outcome [1]: inactive
outcome [2]: inactive
outcome [3]: inactive
outcome [4]: inactive
outcome [7]: inactive
outcome [5]: inactive
outcome [6]: inactive

CCCCC1(COC(=O)CCC(=O)O)C(=O)N(c2ccccc2)N(c2ccccc2)C1=O
outcome [1]: inactive
outcome [2]: inactive
outcome [3]: inactive
outcome [4]: inactive
outcome [5]: inactive
outcome [6]: inactive

CN1C(=O)c2ccccc2C1=O
outcome [1]: inactive
outcome [2]: inactive
outcome [3]: inactive
outcome [4]: inactive
outcome [7]: inactive
outcome [5]: inactive
outcome [6]: inactive

c1ccc2[nH]cnc2c1
outcome [1]: inactive
outcome [2]: inactive
outcome [3]: inactive
outcome [4]: inactive
outcome [5]: inactive

CCCSc1ccc2nc(NC(=O)OC)[nH]c2c1
outcome [1]: inactive
AC50 [2]: 336 nM (active) and 247 nM (active)
outcome [3]: inactive
AC50 [4]: 394 nM (active) and 199 nM (active)
outcome [7]: inactive
AC50 [5]: 373 nM (active) and 193 nM (active)
outcome [6]: inactive

COc1ccccc1[N+](=O)[O-]
outcome [1]: inactive
outcome [2]: inactive
outcome [3]: inactive
outcome [4]: inactive
outcome [5]: inactive

O=c1[nH]c(=O)c2cn[nH]c2[nH]1
outcome [1]: inactive
outcome [2]: inactive
outcome [3]: inactive
outcome [4]: inactive
outcome [5]: inactive
outcome [6]: inactive

CCC(Cl)C(Cl)C(Cl)CC(Cl)C(Cl)C(C)Cl (centres undefined)
outcome [1]: inactive
outcome [2]: inactive
outcome [3]: inactive
outcome [7]: inactive
outcome [5]: inactive
outcome [6]: inactive

COC(=O)c1ccc(OC)cc1
outcome [1]: inactive
outcome [2]: inactive
outcome [3]: inactive
outcome [7]: inactive
outcome [5]: inactive

O=C(O)CCCCCCCCCCCC(=O)O
outcome [1]: inactive
outcome [2]: inactive
outcome [3]: inactive
outcome [7]: inactive
outcome [5]: inactive
outcome [6]: inactive

COC(=O)Nc1ccc(Cl)c(Cl)c1
outcome [1]: inactive
outcome [2]: inactive
outcome [3]: inactive
outcome [4]: inactive
outcome [7]: inactive
outcome [5]: inactive
outcome [6]: inactive

CCCC[P+](CCCC)(CCCC)CCCC
outcome [1]: inactive
outcome [2]: inactive
outcome [3]: inactive
outcome [4]: inactive
outcome [7]: inactive
outcome [5]: inactive
AC50 [6]: 14.5 µM (active)
outcome [6]: inactive

O=C(Nc1ccc2c(c1)Cc1ccccc1-2)C(F)(F)F
outcome [1]: inactive
outcome [2]: inactive
outcome [3]: inactive
outcome [4]: inactive
outcome [7]: inactive
outcome [5]: inactive
outcome [6]: inactive

C1=CC2C3C=CC(C3)C2C1 (centres undefined)
outcome [1]: inactive
outcome [2]: inactive
outcome [3]: inactive
outcome [4]: inactive
outcome [7]: inactive
outcome [5]: inactive
outcome [6]: inactive

CCCCCCCCCCCCCCN(CCO)CCO
outcome [1]: inactive
outcome [2]: inactive
outcome [3]: inactive
outcome [4]: inactive
outcome [7]: inactive
outcome [6]: inactive

NC(=S)NNC(N)=S
outcome [1]: inactive
outcome [2]: inactive
outcome [3]: inactive
outcome [4]: inactive
outcome [7]: inactive
outcome [5]: inactive
outcome [6]: inactive

CN(C)CCOc1ccc(/C(=C(/CCCl)c2ccccc2)c2ccccc2)cc1
AC50 [1]: 58.1 µM (active)
outcome [1]: inactive
AC50 [2]: 74.9 µM (active)
outcome [2]: inactive
AC50 [3]: 66.3 µM (active)
outcome [3]: inactive
AC50 [7]: 49.8 µM (active) and 37 µM (active)
AC50 [5]: 74 µM (active)
outcome [5]: inactive
AC50 [6]: 59.8 µM (active)
outcome [6]: inactive

CCCC(=O)c1ccccc1
outcome [1]: inactive
outcome [2]: inactive
outcome [3]: inactive
outcome [4]: inactive
outcome [7]: inactive
outcome [5]: inactive

C=C1CC[C@H](O)C/C1=C/C=C1\CCC[C@]2(C)[C@@H]([C@H](C)/C=C/[C@H](C)C(C)C)CC[C@@H]12
AC50 [1]: 71.1 µM (active)
outcome [1]: inactive
AC50 [2]: 76.4 µM (active) and 45.8 µM (active)
outcome [2]: inactive
AC50 [3]: 61.1 µM (active) and 45.8 µM (active) and 42.2 µM (active)
outcome [4]: inactive
AC50 [7]: 45.8 µM (active)
outcome [7]: inactive
AC50 [5]: 70.5 µM (active)
outcome [5]: inactive
AC50 [6]: 79.6 µM (active)
outcome [6]: inactive

Nc1ccccc1[N+](=O)[O-]
outcome [1]: inactive
outcome [2]: inactive
outcome [3]: inactive
outcome [4]: inactive
outcome [7]: inactive
outcome [5]: inactive
outcome [6]: inactive

Nc1ccc2c(O)cc(S(=O)(=O)O)cc2c1
outcome [1]: inactive
AC50 [2]: 23.1 µM (active) and 18.3 µM (active)
outcome [3]: inactive
AC50 [4]: 12.9 µM (active)
outcome [4]: inactive
AC50 [5]: 33.1 µM (active) and 21.3 µM (active)
outcome [6]: inactive

C=C(C)C(=O)OCCOCCOCCOCCOC(=O)C(=C)C
outcome [1]: inactive
outcome [2]: inactive
outcome [3]: inactive
outcome [4]: inactive
outcome [7]: inactive
outcome [6]: inactive

Cc1c(OCC(F)(F)F)ccnc1CS(=O)c1nc2ccccc2[nH]1 (centres undefined)
outcome [1]: inactive
outcome [2]: inactive
outcome [3]: inactive
outcome [4]: inactive
outcome [7]: inactive
outcome [5]: inactive
outcome [6]: inactive
